40 molecules from PubChem BioAssay (Tox21) can be followed below.

Experiment [1] is described as follows: qHTS assay to identify small molecule antagonists of the glucocorticoid receptor (GR) signaling pathway - cell viability counter screen (AID 720693). Note: nearly all actives have a fitted effect of over 55% in size.
A short description of experiment [2]: qHTS assay for identifying genotoxic compounds that show differential cytotoxicity against isogenic chicken DT40 cell lines with known DNA damage response pathways - wild type cell line (AID 743012). Note: nearly all actives have a fitted effect of over 60% in size. Note: potency is the fitted concentration of half-maximal effect. In short, it runs like this: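 Cells (DT40 wild type, 300/well) are treated with DMSO-dissolved compounds after a ~0.5 h pre-incubation and kept 40 h at 37 C/5% CO2. Viability is then measured by CellTiter-Glo luminescence following 30 min at room temperature.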

Experiment [3] can be described thus: qHTS assay for identifying genotoxic compounds that show differential cytotoxicity against isogenic chicken DT40 cell lines with known DNA damage response pathways - Rev3 mutant cell line (AID 743014). Note: nearly all actives have a fitted effect of over 55% in size. Note: potency is the fitted concentration of half-maximal effect.
A short description of experiment [4]: qHTS assay for identifying genotoxic compounds that show differential cytotoxicity against isogenic chicken DT40 cell lines with known DNA damage response pathways - Rad54/Ku70 mutant cell line (AID 743015). Note: nearly all actives have a fitted effect of over 60% in size. Note: potency is the fitted concentration of half-maximal effect.
Experiment [5] in a line: qHTS assay to identify small molecule antagonists of the androgen receptor (AR) signaling pathway - cell viability counter screen (AID 743033; note: nearly all actives have a fitted effect of over 45% in size).
Experiment [6] in a line: qHTS assay to identify small molecule antagonists of the androgen receptor (AR) signaling pathway using the MDA cell line - cell viability counter screen (AID 743041; note: nearly all actives have a fitted effect of over 45% in size). In short, it runs like this: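 MDA-kb2 AR-luc cells (MMTV-luciferase, AR/GR responsive) treated with compounds plus R1881 agonist for 16 h at 37C. CellTiter-Fluor added at 15.5 h; fluorescence read after 30 min in the same wells.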

Experiment [7] deals with Androgen receptor (Homo sapiens) (UniProt P10275). The experiment is described as follows: qHTS assay to identify small molecule antagonists of the androgen receptor (AR) signaling pathway (AID 743035; active = well fitted inhibition curve with a large enough effect in the signal ratio in the repeat runs, not every such curve was filed as active; the % refers to the signal ratio; note: potency is the fitted concentration of half-maximal effect). The essentials:
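Antagonism is scored as loss of R1881-driven beta-lactamase reporter expression in HEK293 cells carrying the reporter under a UAS element, after 16 h co-treatment at 37C and a 2 h room-temperature FRET substrate read.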

Experiment [8] has the same target. The experiment is described as follows: qHTS assay to identify small molecule agonists of the androgen receptor (AR) signaling pathway (AID 743036; active = well fitted activation curve with a large enough effect in the signal ratio in the repeat runs, with a control signal flat, not every such curve was filed as active; the % refers to the signal ratio). In short, it runs like this: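 HEK293 cells stably carrying a UAS-driven beta-lactamase reporter (GeneBLAzer AR-UAS-bla-GripTite) were plated at 2,000 cells/well, rested 4 h at 37C, then exposed to compounds in DMSO for 16 h. LiveBLAzer B/G FRET substrate was added for 2 h at room temperature; fluorescence read.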

For experiment [9] the target is unchanged. The experiment in a line: qHTS assay to identify small molecule agonists of the androgen receptor (AR) signaling pathway using the MDA cell line (AID 743040; note: nearly all actives have a fitted effect of over 20% in size). In short, it runs like this:
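MDA-kb2 breast carcinoma cells carrying MMTV-luciferase (responsive to AR and GR), plated 5 h then treated 16 h with compounds at 37C, 0% CO2. Read-out was ONE-Glo luminescence after 30 min at room temperature.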

The target is the same in experiment [10]. The experiment is described as follows: qHTS assay to identify small molecule antagonists of the androgen receptor (AR) signaling pathway using the MDA cell line (AID 743042; note: nearly all actives have a fitted effect of over 55% in size; note: potency is the fitted concentration of half-maximal effect). The essentials:
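MDA-kb2 breast carcinoma cells carrying MMTV-luciferase (AR/GR responsive) were co-treated with compounds and the agonist R1881 for 16 h at 37C. Inhibition read as ONE-Glo luminescence; CellTiter-Fluor fluorescence measured in parallel for cytotoxicity.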

Molecules are shown by their SMILES. “And” between values parts separate entries of the source, which are not always exact repeats. Equal values may be shown once. Results filed as inconclusive are left out. A structure can be active in one record and inactive in another. The source made the active and inactive calls. Unless noted, calls come from the whole dose curve; as a rule, active = well fitted curve in the direction sought with a large enough effect in the repeat runs; inconclusive = weak or mixed curves; inactive = no such curve, though single readings can be large; an effect the other way counts as inactive or inconclusive.

Sequence of Androgen receptor (Homo sapiens) (P10275 whole entry, looked up): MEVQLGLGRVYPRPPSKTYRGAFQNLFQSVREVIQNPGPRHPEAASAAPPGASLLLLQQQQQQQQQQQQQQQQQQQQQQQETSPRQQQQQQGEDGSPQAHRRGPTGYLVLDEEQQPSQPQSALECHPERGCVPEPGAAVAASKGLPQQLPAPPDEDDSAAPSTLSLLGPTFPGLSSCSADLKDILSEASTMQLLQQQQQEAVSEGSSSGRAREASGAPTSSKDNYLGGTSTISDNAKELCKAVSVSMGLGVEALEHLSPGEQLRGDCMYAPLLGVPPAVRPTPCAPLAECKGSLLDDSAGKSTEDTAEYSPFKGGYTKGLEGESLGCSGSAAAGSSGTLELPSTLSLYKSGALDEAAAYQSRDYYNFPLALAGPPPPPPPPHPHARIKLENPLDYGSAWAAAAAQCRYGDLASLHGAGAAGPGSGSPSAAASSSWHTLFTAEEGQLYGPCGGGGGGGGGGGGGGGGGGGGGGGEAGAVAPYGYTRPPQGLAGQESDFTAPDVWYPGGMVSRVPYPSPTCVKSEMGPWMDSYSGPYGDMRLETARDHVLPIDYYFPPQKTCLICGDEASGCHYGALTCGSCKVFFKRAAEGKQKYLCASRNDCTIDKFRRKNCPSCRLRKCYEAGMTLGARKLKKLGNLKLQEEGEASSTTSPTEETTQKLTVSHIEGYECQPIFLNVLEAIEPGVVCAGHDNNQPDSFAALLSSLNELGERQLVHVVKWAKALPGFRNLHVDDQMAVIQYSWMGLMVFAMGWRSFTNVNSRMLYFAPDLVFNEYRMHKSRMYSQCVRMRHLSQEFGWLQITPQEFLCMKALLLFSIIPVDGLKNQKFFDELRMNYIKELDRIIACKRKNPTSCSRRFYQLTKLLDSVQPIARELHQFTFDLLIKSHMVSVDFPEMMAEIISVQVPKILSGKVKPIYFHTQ

`C=CC#N`: the Potency result in [1], in experiment [2], in experiment [3] and in [4] was “inactive” throughout. Also, the result in [5] and in experiment [6] was inactive.
On to `O=[N+]([O-])c1ccc(Cl)c(Cl)c1`, for which the Potency result in [1], in experiment [2], in experiment [3] and in experiment [4] was “inactive” each time. In addition, the outcome in [5] and in [6] was inactive.
Regarding `CCOC(=O)CC(SP(=O)(OC)OC)C(=O)OCC` (stereo unspecified), the Potency result in experiment [1], in experiment [2], in experiment [3] and in [4] was “inactive” throughout. For the same molecule, the call in [5] and in experiment [6] was inactive.
In the case of `OC[C@@H](O)[C@H]1O[C@@H]2O[C@H](C(Cl)(Cl)Cl)O[C@@H]2[C@H]1O`, the Potency result in experiment [1], in [2], in [3] and in experiment [4] was “inactive” in each case. For the same molecule, the call in experiment [5] and in experiment [6] was inactive.
Take `Cc1ccccc1N`: the Potency result in experiment [1], in experiment [2], in experiment [3] and in experiment [4] was “inactive” in each case. Further, the molecule was classed as inactive in experiment [5] and in [6].
In the case of `COS(=O)(=O)OC`, the Potency result in experiment [1], in experiment [2], in experiment [3] and in experiment [4] was “inactive” throughout. Also, the molecule was classed as inactive in experiment [5] and in experiment [6].
With `Cl/C=C/Cl`, the Potency result in [1], in experiment [2], in experiment [3] and in experiment [4] was “inactive” throughout. Moreover, the call in experiment [5] and in [6] was inactive.
`COc1nc(NC(C)C)nc(NC(C)C)n1`: the Potency result in [1], in experiment [2], in [3] and in [4] was “inactive” in each case. Also, the result in experiment [5] and in experiment [6] was inactive.
`ClCCOCCCl`: the Potency entry in [1], in [2], in experiment [3] and in [4] was “inactive” throughout. Also, the molecule was classed as inactive in experiment [5] and in experiment [6].
As for `CN(C)C(=O)Cl`, the Potency entry in experiment [1], in experiment [2], in [3] and in [4] was “inactive” in each case. Also, the outcome in experiment [5] and in experiment [6] was inactive.
Consider `CNC(=O)O/N=C/C(C)(C)S(C)=O` (stereo unspecified), for which the Potency result in experiment [1], in experiment [2], in experiment [3] and in experiment [4] was “inactive” in each case. Further, the result in experiment [5] and in experiment [6] was inactive.
For `CC(C)(C)C(=O)CCl`, the Potency result in experiment [1], in experiment [2], in experiment [3], in [7] and in experiment [10] was “inactive” throughout. The result in experiment [5], in experiment [8], in experiment [9] and in [6] was inactive.
Consider `N#Cc1ccccn1`, for which the Potency result in experiment [1], in experiment [2], in [3] and in experiment [4] was “inactive” throughout. The result in experiment [5] and in experiment [6] was inactive.
Consider `Cc1ccc(N)cc1`, for which the Potency result in [1], in [2], in experiment [3] and in [4] was “inactive” throughout. The result in [5] and in experiment [6] was inactive.
With `CCCCC(CC)C(=O)Cl` (stereo unspecified), the Potency entry in [1], in experiment [2], in [3] and in experiment [4] was “inactive” in each case. Moreover, the molecule was called inactive in experiment [5] and in [6].
Turning to `Nc1cc(Cl)cc(Cl)c1`, the Potency entry in [1], in [2], in [3] and in [4] was “inactive” in each case. The result in experiment [5] and in experiment [6] was inactive.
As for `C/C=C/c1ccc2c(c1)OCO2`, the Potency entry in experiment [1], in experiment [2], in experiment [3] and in experiment [4] was “inactive” in each case. For the same molecule, the molecule was classed as inactive in experiment [5] and in [6].
Regarding `Nc1nc(N)nc(NC2CC2)n1`, the Potency entry in experiment [1], in [2] and in experiment [3] was “inactive” throughout. Also, the Potency result in experiment [4] was “inactive and 61.1 µM (active)”. Moreover, the molecule was called inactive in experiment [5] and in [6].
Consider `CC(C)CCCCCCOC(=O)c1ccccc1C(=O)OCCCCCCC(C)C`, for which the Potency entry in [1], in experiment [2], in [3], in experiment [4] and in [10] was “inactive” each time. Moreover, the outcome in [5], in experiment [8], in experiment [9] and in experiment [6] was inactive.
On to `COC(C)(C)CCCC(C)C/C=C/C(C)=C/C(=O)OC(C)C` (stereo unspecified), for which the Potency result in [1], in [3], in experiment [4], in experiment [7] and in [10] was “inactive” in each case. Besides, the Potency in experiment [2] was 29.8 µM (active) and inactive. In addition, the molecule was classed as inactive in experiment [5], in [8], in [9] and in experiment [6].
`Nc1ccc(N)cc1`: the Potency entry in experiment [1] was “inactive”. Further, the Potency is 54.7 µM (active) in [2]; 19.4 µM (active) and 54.5 µM (active) in [3]; 26.6 µM (active) and 21.8 µM (active) in experiment [4]. The molecule was called inactive in experiment [5] and in [6].
Regarding `CN(C)C(=O)Nc1cccc(C(F)(F)F)c1`, the Potency result in experiment [1], in experiment [2], in experiment [3] and in [4] was “inactive” in each case. In addition, the molecule was called inactive in experiment [5] and in experiment [6].
For `CCOc1ccc(N)cc1`, the Potency result in experiment [1], in experiment [2] and in experiment [3] was “inactive” throughout. Besides, the Potency in experiment [4] is 61.3 µM (active) and inactive. For the same molecule, the result in experiment [5] and in [6] was inactive.
In the case of `[N-]=[N+]=CC(=O)OC[C@H](N)C(=O)O`, the Potency result in experiment [1], in [2], in [3] and in experiment [4] was “inactive” each time. Moreover, the call in experiment [5] and in experiment [6] was inactive.
In the case of `CCCCCCCCCCCCCCCCCC(=O)O`, the Potency entry in experiment [1], in [2] and in experiment [4] was “inactive” throughout. In experiment [3], the Potency was 60.7 µM (active) and inactive. For the same molecule, the result in [5] and in experiment [6] was inactive.
For `C=CC(=O)OCCCCCC(C)C`, the Potency result in experiment [1], in [2], in experiment [3], in experiment [7] and in [10] was “inactive” in each case. Further, the molecule was called inactive in experiment [5], in experiment [8], in [9] and in experiment [6].
Turning to `CCOP(=S)(OCC)Oc1ccc([N+](=O)[O-])cc1`, the Potency entry in experiment [1], in experiment [2], in [3] and in experiment [4] was “inactive” throughout. The result in experiment [5] and in experiment [6] was inactive.
On to `O=C(O)COc1ccccc1`, for which the Potency entry in experiment [1], in experiment [2], in experiment [3] and in experiment [4] was “inactive” each time. The outcome in [5] and in experiment [6] was inactive.
On to `CCSC(=O)N1CCCCCC1`, for which the Potency entry in [1], in experiment [2], in experiment [3] and in [4] was “inactive” each time. Also, the outcome in [5] and in [6] was inactive.
Consider `ClC(Cl)c1ccccc1`, for which the Potency entry in experiment [1], in experiment [2] and in experiment [3] was “inactive” throughout. Also, the outcome in experiment [5] and in [6] was inactive.
In the case of `CNC(=O)O/N=C/C(C)(C)SC`, the Potency result in experiment [1], in [2] and in experiment [3] was “inactive” throughout. Moreover, the outcome in experiment [5] and in experiment [6] was inactive.
Regarding `Nc1ncc([N+](=O)[O-])s1`, the Potency result in experiment [1], in experiment [2] and in experiment [4] was “inactive” throughout. The molecule was classed as inactive in experiment [5] and in [6].
As to `CNCC(O)c1ccc(O)cc1` (stereo unspecified), the Potency entry in experiment [1], in experiment [2] and in experiment [3] was “inactive” throughout. Moreover, the call in [5] and in experiment [6] was inactive.
For `Cc1cc(O)ccc1Cl`, the Potency entry in [1], in experiment [2] and in experiment [3] was “inactive” each time. For the same molecule, the call in experiment [5] and in experiment [6] was inactive.
Regarding `Sc1ccccc1`, the Potency entry in experiment [1], in experiment [2] and in experiment [3] was “inactive” in each case. For the same molecule, the molecule was classed as inactive in [5] and in experiment [6].
In the case of `CC12CC1(C)C(=O)N(c1cc(Cl)cc(Cl)c1)C2=O` (stereo unspecified), the Potency result in experiment [1], in experiment [2] and in [4] was “inactive” throughout. Besides, the molecule was classed as inactive in experiment [5], in experiment [8], in experiment [9] and in experiment [6]. For the same molecule, the Potency in experiment [7] is 6.14 µM (active) and 3.89 µM (active); in experiment [10], 19.3 µM (active) and 9.69 µM (active).
Take `OCCCCO`: the Potency entry in experiment [1], in [2] and in experiment [3] was “inactive” in each case. Also, the outcome in [5] and in [6] was inactive.
`Cc1ccc(N=C=O)cc1N=C=O`: the Potency entry in [1], in experiment [2] and in experiment [3] was “inactive” throughout. Besides, the call in [5] and in [6] was inactive.
For `Nc1ccc([As](=O)(O)O)cc1`, the Potency result in [1] and in [2] was “inactive” in each case. Besides, the Potency result in experiment [3] was “inactive and 29.8 µM (active)”. Moreover, the molecule was classed as inactive in experiment [5] and in experiment [6].
Consider `C=CCN=C=S`, for which the Potency entry in experiment [1], in experiment [2] and in [4] was “inactive” throughout. Also, the molecule was classed as inactive in [5] and in experiment [6].
